In the library only some 21% were active in any assay of this set; here they are far more common.
NS1 inh: influenza NS1 inhibition; Potency, µM (highest dose often 46.1 µM); hit rate 0.4% among 270,000; calls by dose curve; also: actives are rising curves; nearly all actives have a fitted effect of over 50% in size
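Compounds were scored for reversing the slow growth caused by influenza A NS1 in S. cerevisiae, measured by optical density at 600 nm. Assay medium contained 2% galactose at pH 6.0; NS1-free yeast of the same strain were the positive control.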
Shiga inhibitor: blocks Shiga toxin action in Vero cells; Vero cells, Shiga toxin protein synthesis inhibition reporter; inhibition, % at 38.7 µM; hit rate 9.2% among 290,000; AID 2315; in the data active = inhibition mostly above about 28%, no sharp cut-off; inactive = mostly below about 43%
CHX counter: affects cycloheximide protein synthesis inhibition readout, counter-screen. cell reporter, cycloheximide protein synthesis inhibition counterscreen. max response, %. hit rate 12% among 300,000. AID 2314; in the data active = max response mostly above about 13%, no sharp cut-off; inactive = mostly below about 14%; also: read at 38.3 µM for the half of the compounds with a filed dose
Pf growth 48h: P. falciparum growth inhibition at 48 hours (one generation) | Potency, µM (series often up to 28.7 µM), usual class: inhibitors | hit rate 5.9% among 310,000 | P. falciparum luciferase growth in erythrocytes, 48 h
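Erythrocytes infected with P. falciparum carrying an integrated firefly luciferase reporter (2% hematocrit, 0.1% parasitemia final) were exposed to compounds in RPMI 1640 with 0.5% Albumax at 37 C, 5% CO2. Growth inhibition was scored as reduced luminescence.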
Pf growth 96h: P. falciparum growth inhibition at 96 hour, primary screen for plastid delayed-death inhibitors; P. falciparum luciferase reporter growth, 96 h; Potency, µM (top dose mostly 28.7 µM), usual class: inhibitors; hit rate 6.9% among 320,000
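Infected RBCs, 2% Hct / 0.05% parasitemia final; luciferase-reporter P. falciparum; cpd 96 h, 37 C, 5% CO2; luciferase detection reagent; luminescence.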
Of the large screens only hits and unclear results are named; the others gave an inactive call. Unless noted, calls follow the shape of the dose curve; as a rule, active = well fitted inhibition curve with a large enough effect; inconclusive = small, poorly fitted or top-dose-only effect, or another doubt; inactive = no such curve, though single readings can be large or run the other way.

CCN(CC)S(=O)(=O)c1cccc(-c2csc(C)n2)c1	Pf growth 48h inconclusive
CSCC(=O)N1CCCC(CNC(=O)c2ccc(-c3ccccc3)cc2)C1 (stereo unspecified)	CHX counter 12, Pf growth 48h inconclusive
O=C(CN1CCN(Cc2ccccc2)CC1)N/N=C/C=C/c1ccco1	Pf growth 96h inconclusive
S=C1NC2(CCCC2)Nc2ccccc21	Shiga inhibitor 102.8, CHX counter 38.3
O=C(Nc1ccc(Cl)cn1)c1cccc(F)c1	Shiga inhibitor 120.7, CHX counter 32.3
CCOc1ccc(NC(C)=O)cc1	none
Cc1cc(=O)oc2c3c(cc(OCC(=O)Nc4cccnc4)c12)OC(C)(C)CC3	Pf growth 96h 1.3µM
O=C(COC(=O)c1ccc(O)cc1)NCC1COc2ccccc2O1 (stereo unspecified)	Pf growth 96h inconclusive (no result: NS1 inh, Shiga inhibitor, CHX counter)
O=C(NCCCN1CCCC1)c1ccc2c(c1)N(Cc1ccccc1F)C(=O)c1ccccc1S2=O (stereo unspecified)	Pf growth 48h inconclusive
CC(C)N(C(=O)CSc1nnc(-c2cc3ccccc3cc2O)n1Cc1ccco1)C(C)C	Pf growth 48h 2.1µM
COCCCNC(=O)COc1ccc2oc3c(c2c1)CCCC3	none
COc1ccc(C(=O)/C(C#N)=N/Nc2ccccc2[N+](=O)[O-])cc1	none
O=C(CSc1nnc(SCc2ccccc2)s1)N/N=C/c1c(Cl)cccc1Cl	none
COc1ccc(C(=O)N/N=C/c2ccc(OC)c(COc3ccccc3)c2)cc1	Pf growth 96h inconclusive
COc1ccc(C(=O)NNC(=O)OC(C)(C)C)cc1	none
Cc1ccccc1OCC(=O)Nc1ccc(N2CCN(C)CC2)c(Cl)c1	Shiga inhibitor 85.0, CHX counter 29.4
CC(C)(C)S(=O)(=O)c1cnc(N2CCCCC2)nc1N	CHX counter 18.8
COc1ccc(OC)c(NC(=O)Nc2ccc3c(c2)OCO3)c1	Shiga inhibitor 55.9, CHX counter 14.6
O=C(NCc1ccccc1)c1ccc(N2C(=O)C3CCCCC3C2=O)cc1 (stereo unspecified)	none
COc1ccc(-c2cn3cc(C(F)(F)F)cc(Cl)c3n2)cc1	Shiga inhibitor 79.9, CHX counter 56.0
O=c1c2c(nc3nc(NCc4ccccc4Cl)[nH]n13)CCC2	none (no result: NS1 inh)
COc1cccc(C2=NOC(C(=O)NCc3cccs3)C2)c1 (stereo unspecified)	Shiga inhibitor 53.7, CHX counter 25.6
Cc1ccc(-c2nc(CSCC(=O)N3CCN(C(=O)c4ccco4)CC3)c(C)o2)cc1	none (no result: Pf growth 48h)
COc1cccc(C(C(=O)NC(C)(C)C)N(CCc2ccccc2)C(=O)CCC(=O)Nc2cc(C)on2)c1OC (stereo unspecified)	Pf growth 48h inconclusive
Cc1ccc(-c2nc(NCc3ccco3)n(S(C)(=O)=O)n2)cc1	Pf growth 96h inconclusive (no result: NS1 inh)
S=C(c1nc2ccccc2[nH]1)N1CCOCC1	none
Cc1cccc(C(=O)OC2CCOC2=O)c1O (stereo unspecified)	none
O=C(COc1cc(O)c2c(=O)cc(-c3ccccc3)oc2c1)c1cccc([N+](=O)[O-])c1	Pf growth 48h 4.1µM (no result: Shiga inhibitor)
CCCC(=N)C1=C(O)CC(CC(C)SCC)CC1=O (stereo unspecified)	none
O=C1NC(=S)N(c2ccc(F)cc2)C(=O)/C1=C/c1ccccc1O	CHX counter 12 (no result: Pf growth 48h)
CN(Cc1ccccc1)c1ncnc2ccc(Br)cc12	Pf growth 48h inconclusive
CCOC(=O)c1c(C)[nH]c(C=Nc2ccc(OC)cc2)c1O	Shiga inhibitor 84, CHX counter 20, Pf growth 96h 15µM
OCCNC(=S)Nc1cccc(Cl)c1Cl	none
CCCCNC(=O)c1nn2cc(Br)cnc2c1Br	CHX counter 23, Pf growth 96h inconclusive (no result: NS1 inh)
COC(=O)[C@H](C)NC(=O)NCc1ccc(S(N)(=O)=O)cc1	none
O=C(c1csc(Nc2ccccc2Cl)n1)N1CCCC1	Shiga inhibitor 108, CHX counter 53, Pf growth 96h 2.3µM
CC(C)c1ccc(NC2CCCN(C(=O)c3ccoc3)C2)cc1 (stereo unspecified)	Shiga inhibitor 32
CCCC12CN3CC(C)(CN(C1)C3c1ccc(OC)cc1)C2=O (stereo unspecified)	Pf growth 48h inconclusive
CCOc1ccc(NC(=O)c2ccccc2OCC(=O)c2ccccc2)cc1	CHX counter 48, Pf growth 96h inconclusive (no result: Pf growth 48h)
Cc1nn(CC(=O)NCCCN2C(C)CCCC2C)c(=O)c2cc3occc3n12 (stereo unspecified)	none
CC(C)(C)c1cc(CCC(=O)NNC(=O)c2ccncc2)cc(C(C)(C)C)c1O	none (no result: NS1 inh, Shiga inhibitor, CHX counter)
CCOC(=O)N1CCN(S(=O)(=O)N2CCCC(C(=O)NCCCN3CCCCC3)C2)CC1 (stereo unspecified)	none
COc1cccc(-n2nnc3c(=O)n(Cc4ccccc4F)cnc32)c1	none
Clc1ccc2ncnc(NCc3ccc4c(c3)OCO4)c2c1	none (no result: NS1 inh, Pf growth 48h, Pf growth 96h)
Cc1ccccc1OCC(O)Cn1c(NCc2ccco2)nc2c1c(=O)n(C)c(=O)n2C (stereo unspecified)	Pf growth 48h 15µM, Pf growth 96h inconclusive
CCSc1nc2c([nH]c3ccccc32)c(=O)n1C	none (no result: Pf growth 48h)
Cc1c(C)n(CCc2ccccc2)c2ncnc(NCCO)c12	Shiga inhibitor 68, CHX counter 52
O=C(c1ccc(S(=O)(=O)c2ccccc2Cl)c([N+](=O)[O-])c1)N1CCCCCC1	Pf growth 48h inconclusive, Pf growth 96h 13µM
COc1ccc(N(CC(=O)N2CCc3ccccc3C2)S(=O)(=O)c2c(C)nn(C)c2C)cc1	Pf growth 96h 1.17µM (no result: Pf growth 48h)
CC(=O)Nc1ccc(N(CC(=O)NC2CCCCC2)C(=O)Cn2nnc(-c3ccccc3)n2)cc1	none
N#CC1=C(N)N(c2ncn[nH]2)C2=C(C(=O)CCC2)C1c1ccccc1 (stereo unspecified)	Pf growth 48h inconclusive (no result: NS1 inh)
COc1cc(O)c2c(=O)c3c(OC)c(O)ccc3oc2c1	Shiga inhibitor 56, CHX counter 37
COc1ccc(N(C)C(=O)c2cc3c(s2)-c2ccc(Cl)cc2S(=O)(=O)C3)c(OC)c1	Pf growth 48h inconclusive, Pf growth 96h 13.1µM
CC(NC(=O)c1ccccc1NC(=O)CSc1nnnn1C)c1ccccc1 (stereo unspecified)	Pf growth 96h inconclusive (no result: Pf growth 48h)
COc1ccc2[nH]cc(C=O)c2c1	none
O=C(COc1ccc(Br)cc1)NCCCNC(=O)c1cnccn1	Pf growth 48h inconclusive, Pf growth 96h inconclusive
COc1cccc(CN(Cc2cccnc2)S(=O)(=O)c2ccc(-n3cnnn3)c(C)c2)c1OC	Pf growth 48h 12µM (no result: Pf growth 96h)
O=C(/C=C/c1c[nH]c2ccccc12)c1ccccc1	Shiga inhibitor 115, CHX counter 69
Cc1cccc(C)c1OCC(O)CN1CCN(c2ccccn2)CC1 (stereo unspecified)	none (no result: NS1 inh)
C#Cc1ccc(CN2CCCC(C(=O)Nc3ccccc3Oc3cccnc3)C2)cc1 (stereo unspecified)	Pf growth 48h 10µM
COC(=O)C1C(=O)C2=C(CC1C)NC(C)=C(C(=O)OC1CCCC1)C2c1ccc(N(C)C)cc1 (stereo unspecified)	Pf growth 48h 5.22µM
COCC1CCCC1OS(N)(=O)=O (stereo unspecified)	none
COc1ccc(S(=O)(=O)N2CCOCC2)cc1NC(=O)c1cccc2c(=O)c(C)c(-c3ccccc3)oc12	Pf growth 48h 5.2µM, Pf growth 96h 2.1µM
